Sampled rows, rich in hits. Any-hit rate of the full collection: about 2.4%.
D2 ag-1: human D2 receptor agonism in beta-arrestin assay; P14416; DiscoveRx PathHunter D2 beta-arrestin, luminescence, 90 min; 100% = 57 uM dopamine signal; activation, % (no concentration beside the values); actives 0.084% (n = 360,000); AID 624465; in the data active means activation above about 40%
Target sequence (P14416 whole entry, looked up): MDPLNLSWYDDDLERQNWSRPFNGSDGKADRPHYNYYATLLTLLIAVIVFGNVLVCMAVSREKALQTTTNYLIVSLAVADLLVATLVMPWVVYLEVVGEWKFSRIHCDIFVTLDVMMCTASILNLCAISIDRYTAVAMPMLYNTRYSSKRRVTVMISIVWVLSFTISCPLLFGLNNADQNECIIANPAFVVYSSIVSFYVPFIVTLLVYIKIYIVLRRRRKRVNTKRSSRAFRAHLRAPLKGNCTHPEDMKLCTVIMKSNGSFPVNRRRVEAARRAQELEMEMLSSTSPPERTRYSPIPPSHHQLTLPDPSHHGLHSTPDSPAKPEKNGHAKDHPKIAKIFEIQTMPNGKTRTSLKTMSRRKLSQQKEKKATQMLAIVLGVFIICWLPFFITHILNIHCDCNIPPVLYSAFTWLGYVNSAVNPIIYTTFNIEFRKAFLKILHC
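Agonist mode: compounds alone added to overnight-plated D2 PathHunter cells for 90 min at 37 C, with 57 uM final dopamine (EC100) defining full response. Beta-arrestin recruitment detected by chemiluminescent reagent, read after 1 h at ambient temperature.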
D2 PAM-1: positive allosteric modulators of human D2 dopamine receptor; P14416; HEK293 T-REx D2, calcium flux, EC20 dopamine potentiation; potentiation, % at 10 µM; actives 0.34% (n = 340,000); AID 485347;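 active means potentiation over 3 SD above the plate norm, cut at about 30% in these data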; further: 0% is about no effect
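Cells plated with tetracycline inducer and held overnight at 30 C; calcium dye loaded 30–90 min at room temperature; baseline taken, compound added and read 180 s; EC20 dopamine then added and read 180 s.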
D2 PAM-2: positive allosteric modulators of human D2 dopamine receptor | AID 624464 | actives 0.23% (n = 360,000) | potentiation, % (concentration not given with the values) | DiscoveRx D2 beta-arrestin cells, luminescence, 90 min; 100% = 57 uM dopamine signal; in the data active means potentiation above about 50%
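PathHunter beta-arrestin assay in DiscoveRx D2 cells. Compounds were added with an EC20 of dopamine (50 nM final) for 90 min at 37 deg C. Luminescence was read 1 h after detection reagent, with 57 uM dopamine as the EC100 control.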
D2 antagonist: antagonizes the human D2 dopamine receptor. P14416. HEK293 TREx D2 cells, calcium flux, dopamine EC80. inhibition, % at 10 µM. actives 2% (n = 340,000); in the data active means inhibition above about 30%; inactive means below that, where a call was filed; further: 0% is about no effect
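Compounds are added to dye-loaded, induced HEK293 T-REx cells coupled to calcium release via D2; after a 3 min kinetic read an EC80 dopamine stimulus is given and fluorescence is recorded for 3 more min.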
D2 ag-2: agonists of human D2 dopamine receptor | actives 0.53% (n = 340,000) | P14416 | AID 485358 | activation, % at 2 µM | HEK293 T-REx D2 cells, calcium flux agonist mode;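 active means activation over 3 SD above normal in the single-dose calcium agonist read, cut at about 30% in these data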; further: 0% is about no effect
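Agonism scored from kinetic calcium signal (1 read/sec, 180 s) following compound pin transfer, after a 10 s baseline. Cells: HEK293 Trex line expressing inducible D2 receptor coupled to calcium, dye-loaded after overnight culture at 30 C.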
Numbers without * were called inactive; ? = inconclusive; . = no result shown.

SMILES	D2 ag-1	D2 PAM-1	D2 PAM-2	D2 antagonist	D2 ag-2
CN1CCN(CCOC2Cc3ccccc3Sc3ccc(Cl)cc32)CC1 (configuration not stated)	-2.4	-40.9	-36.6	87.9*	-0.2
Cc1ccc(CNC(=O)C2CCC(CNS(=O)(=O)c3ccc4c(c3)CCCC(=O)N4)CC2)cc1 (configuration not stated)	.	-2.1	.	.	.
Cc1c[nH]c2cccc(OCC(CNC(C)(C)C)OC(=O)c3ccccc3)c12 (configuration not stated)	-3.8	-19.4	-18.2	70.0*	0.4
O=C(CSCc1ccc(Cl)cc1Cl)Nc1ccc(O)cc1C(=O)O	11.5	2.8	59.1*	20.8	2.6
Cc1ccc(CCNC(=O)c2cc3c(-c4ccccc4F)nn(C)c3s2)cc1	.	-14.2	.	.	0.4
COc1cccc(CNC(=O)Cn2c(=O)ccc3cc(S(=O)(=O)N4CCCC4)ccc32)c1	.	0.3	.	.	1.0
CCN1CCN(CCOc2ccccc2-c2ccccc2)CC1	-5.1	-23.5	-4.1	86.8*	-0.1
c1ccc2c(OCCCN3CCCCCC3)cccc2c1	-2.4	-32.1	-79.3	73.9*	-0.4
CCOc1ccc(C2c3c(oc4ccccc4c3=O)C(=O)N2CCCN2CCOCC2)cc1 (configuration not stated)	0.3	27.5	-5.2	-4.4	-0.3
Nc1ccccc1NC1=CC(=O)CC(c2ccco2)C1 (configuration not stated)	-1.2	-2.9	-1.7	30.9*	0.6
Cc1ccc(NC(=O)CS(=O)CC(=O)N(CC(=O)NC2CCCC2)c2cccc(C)c2C)cc1 (configuration not stated)	0.2	-22.4	-27.1	55.4*	0.3
CC(=O)Nc1cc(-c2ccccc2)ccc1O	-1.9	8.5	1.3	-2.3	0.6
COC(=O)c1cc(NC(=O)CN(c2cccc(OC)c2)S(=O)(=O)c2ccccc2)ccc1Cl	-2.2	3.4	-10.9	13.3	1.6
COc1ccc(-c2[nH]nc3oc(=O)cc(C)c23)cc1	-2.4	27.8	-6.9	33.4*	0.1
CC(C)CN(c1ccccc1)S(=O)(=O)c1nnc(NC(=O)c2ccco2)s1	-2.1	4.7	-29.5	67.8*	0.2
CCN1CCN(CCCOc2ccccc2-c2ccccc2)CC1	-0.4	4.5	-21.5	-6.8	-1.9
Cc1cc(-n2c(C)cc(C(=O)COc3ccccc3[N+](=O)[O-])c2C)no1	0.3	.	-12.9	.	.
Cn1cc(CC(=O)NCc2ccc(F)cc2)c2ccccc21	-0.7	9.2	-6.0	-29.2	-0.4
COc1cc(C(=O)Nc2ccc3oc(-c4ccccc4)nc3c2)cc(OC)c1OC	.	4.3	.	.	0.0
CCOC(=O)c1cc(-c2ccccc2)n(CCC(=O)Nc2ccc(Cl)c(C(F)(F)F)c2)c1C	.	-4.2	.	.	.
S=C(NCc1ccccc1)NC1CCCCC1	-0.5	-10.6	-6.6	2.8	-0.1
O=C(O)CC1(CC(=O)N2CCC(C(=O)O)CC2)CCCC1	-3.2	7.5	-1.6	12.0	0.7
O=C(/C=C/c1ccccc1)NCc1ccco1	-5.6	11.9	-2.2	-16.4	-0.8
CCCCN(CC)C(=O)c1cc2c(=O)n3ccccc3nc2n1C	.	7.3	.	.	-0.4
N/C(CN1CCCC1=O)=N\OC(=O)c1ccc(Cl)c(Cl)c1	?	3.6	110.2*	-3.5	0.3
SMILES	D2 ag-1	D2 PAM-1	D2 PAM-2	D2 antagonist	D2 ag-2
O=C(CCN1C(=O)c2ccc([N+](=O)[O-])cc2C1=O)Nc1ccc(O)cc1C(=O)O	?	16.7	60.8*	-2.3	-1.7
CCC1CCCCN1CCCNC(=O)CS(=O)Cc1nc(-c2ccc(OC)c(OC)c2)oc1C (configuration not stated)	-3.9	2.2	-8.2	35.6*	2.0
Cc1ccccc1C(=O)Nc1cccc(C(=O)Nc2ccccc2C(=O)O)c1	2.9	33.3*	18.5	2.5	0.5
Cc1ccc(S(=O)(=O)c2nc(-c3ccccc3F)oc2N2CCCCC2)cc1	.	15.0	.	.	.
CCOc1ccc(NC(=O)CN2CCN(CC(=O)Nc3ccc(OC)cc3OC)CC2)cc1	6.3	8.4	6.7	32.4*	0.0
CCOC(=O)c1[nH]c2ccc(F)cc2c1NC(=O)CCN1CCOCC1	-4.7	1.4	-9.1	1.7	2.0
O=C1NC(=O)C(Nc2cccc3ccccc23)S1 (configuration not stated)	3.4	4.2	62.7*	6.0	-1.0
CC1OC(O[C@H]2CC[C@]3(C)C4C=C[C@]56OC[C@@]7(CC[C@@H](C)[C@H](C)C75)[C@H](O)C[C@@]6(C)[C@]4(C)CC[C@H]3C2(C)C)C(OC2OC(CO)C(O)C(O)C2OC2OCC(O)C(O)C2O)C(O)C1O (some centres not stated)	.	-14.1	.	35.1*	43.0*
CCOc1ccc(/C=C/c2nc3ccccc3n2S(=O)(=O)c2cccc(Cl)c2)cc1	.	-2.6	.	.	0.4
Cc1ccc(OCC(=O)Nc2nnc(S(=O)(=O)N3c4ccccc4CC3C)s2)cc1 (configuration not stated)	.	0.4	.	.	-0.5
Cc1cc(-c2cc(C(=O)Nc3ccccc3)on2)nc(NCC2CC2)n1	1.8	.	-4.0	.	.
CCn1c(=O)cc(OCC(=O)N(C)c2cc(Cl)ccc2C)c2ccccc21	.	2.2	.	.	-1.3
COc1ccc(C(C(=O)NCC2CCCO2)N(C(=O)CNC(=O)c2ccco2)c2cc(C)cc(C)c2)cc1OC (configuration not stated)	0.2	34.1*	-6.4	-21.3	0.1
COc1ccc(N(CC(=O)Nc2cccnc2)S(=O)(=O)c2ccc(C)cc2)cc1Cl	-1.1	.	-19.5	4.2	4.8
CCC1CCCCN1S(=O)(=O)c1ccc(NC(=O)c2snnc2C)cc1 (configuration not stated)	4.3	36.3*	-2.9	-8.4	0.4
O=C(NCCCN1CCCC1)c1ccc(CS(=O)(=O)c2ccc(Br)cc2)o1	-0.4	12.6	-9.1	-2.8	0.1
CCC1CCCCN1C(=O)COc1ccccc1NC(C)=O (configuration not stated)	0.5	32.2*	-12.8	-4.5	-1.5
Cc1ccc(/C=C/C(=O)N2CC(=O)Nc3ccccc32)o1	-0.6	32.6*	-3.0	-8.8	-1.1
COc1ccccc1NC(=O)Cn1c(O)c(N=NC(=O)c2ccccc2O)c2ccccc21	?	-4.3	9.1	55.1*	3.5
CCOCCCNC(=S)N1CCN(c2nc(-c3ccccc3)cs2)CC1	-4.7	.	-3.3	.	.
COc1cc2oc3cc(C#Cc4ccc(N)cc4)ccc3c(=O)c2cc1OC	-1.0	.	-2.8	.	.
O=C(Nc1c(C(=O)N2CCN(c3ccccc3)CC2)oc2ccccc12)c1ccc(Br)o1	.	-0.1	.	.	-1.3
CC(C)C(C(=O)Nc1ccccc1)N1C(=O)c2ccccc2C1=O (configuration not stated)	-5.9	-7.1	-2.2	-9.0	-0.4
Cc1cccc(Nc2nc(N)c([N+](=O)[O-])c(N3CCCC(C)C3)n2)c1 (configuration not stated)	-8.3	17.5	-28.3	13.3	0.7
Cc1ccccc1NC(=S)NC1CCN(Cc2ccccc2)CC1	-1.0	-26.9	-39.3	78.4*	-0.1
COc1ccc(C)cc1NC(=O)CCCN1C(=O)C(c2ccccc2)Oc2cccnc21 (configuration not stated)	-2.0	4.9	-35.7	37.9*	-0.9
CCOC(=O)c1cc(-c2ccc(F)cc2)n(CCC(=O)Nc2ccccc2OC)c1C	.	14.7	.	.	0.5
COc1ccc(NC(=O)CSc2nc(O)cc(=O)n2-c2ccc(OC)cc2)cc1	5.1	39.6*	5.9	7.3	0.2

Screens as filed in PubChem.
